Experimental data from the supplement of paper PMC10849652.
About 8,800 targets were measured; listed, in parts, are those with a hit and a random draw of the rest. About 0.5% of all pairs of compound and target were hits.

What follows are targets tested with Cc1cn(-c2cc(NC(=O)c3ccc(C)c(Nc4nccc(-c5cccnc5)n4)c3)cc(C(F)(F)F)c2)cn1 [nilotinib] (assay: log2 fold change, soluble protein after heating vs DMSO (PISA); higher = thermal stabilisation; K562 lysate, 10 uM; active = over 0.2 and 3.5 SD of the protein, either way, in both replicates (recomputed)).
Procedure, shortened: (§1)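 Log-two fold change in thermal stability relative to solvent controls is reported from duplicates. For each sample, crude K562 extract from dounce-homogenised pellets in PBS pH 7.4 with 1 mM MgCl2, at 1 mg/mL protein, was treated with 10 μM compound for 30 min. Aliquots heated for 3 min across 48°C-58°C were pooled, brought to 0.5% NP-40 at 4°C and cleared at 21,000xg for 90 min. The supernatant was quantified by TMTpro 16plex LC-MS/MS with channel sums equalised.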

Sequence of UniProt Q9NZJ0 (Q9NZJ0 whole entry, looked up): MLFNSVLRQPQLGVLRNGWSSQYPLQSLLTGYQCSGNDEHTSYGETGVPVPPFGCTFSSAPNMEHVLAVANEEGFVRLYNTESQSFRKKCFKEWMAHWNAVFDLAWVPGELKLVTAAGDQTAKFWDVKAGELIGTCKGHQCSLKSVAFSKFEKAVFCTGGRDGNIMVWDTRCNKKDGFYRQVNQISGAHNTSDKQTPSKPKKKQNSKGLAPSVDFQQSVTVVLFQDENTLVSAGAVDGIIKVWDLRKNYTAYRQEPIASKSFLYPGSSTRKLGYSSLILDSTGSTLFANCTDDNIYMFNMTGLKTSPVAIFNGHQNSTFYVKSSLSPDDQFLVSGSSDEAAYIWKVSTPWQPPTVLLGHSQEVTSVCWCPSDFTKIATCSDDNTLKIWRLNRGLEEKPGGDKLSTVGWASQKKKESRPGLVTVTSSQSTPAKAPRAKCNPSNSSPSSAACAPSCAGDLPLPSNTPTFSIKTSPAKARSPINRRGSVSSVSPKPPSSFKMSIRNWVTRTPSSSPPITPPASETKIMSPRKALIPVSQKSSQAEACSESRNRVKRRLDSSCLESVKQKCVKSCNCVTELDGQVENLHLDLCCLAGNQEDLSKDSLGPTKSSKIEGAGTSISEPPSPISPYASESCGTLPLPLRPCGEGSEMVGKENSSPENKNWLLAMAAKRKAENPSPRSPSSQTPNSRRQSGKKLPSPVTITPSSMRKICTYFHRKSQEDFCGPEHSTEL
Sequence of UniProt Q9P0K8 (Q9P0K8 whole entry, looked up): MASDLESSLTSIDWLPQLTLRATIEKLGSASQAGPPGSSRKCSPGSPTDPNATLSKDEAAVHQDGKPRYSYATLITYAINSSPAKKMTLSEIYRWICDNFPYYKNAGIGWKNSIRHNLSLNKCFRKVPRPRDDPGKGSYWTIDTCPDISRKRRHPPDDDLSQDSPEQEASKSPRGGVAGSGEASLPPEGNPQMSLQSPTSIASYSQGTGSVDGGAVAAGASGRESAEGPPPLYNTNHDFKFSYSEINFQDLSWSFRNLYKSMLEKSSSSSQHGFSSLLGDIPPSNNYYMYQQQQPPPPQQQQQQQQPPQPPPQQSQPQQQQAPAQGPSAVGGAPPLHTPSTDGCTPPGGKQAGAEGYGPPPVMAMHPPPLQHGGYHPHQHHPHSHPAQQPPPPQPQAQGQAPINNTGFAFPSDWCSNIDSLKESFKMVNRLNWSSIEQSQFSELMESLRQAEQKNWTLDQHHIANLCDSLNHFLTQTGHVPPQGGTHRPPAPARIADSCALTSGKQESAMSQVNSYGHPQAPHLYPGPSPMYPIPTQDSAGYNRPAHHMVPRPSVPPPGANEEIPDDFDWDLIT
Sequence of UniProt P11171 (P11171 whole entry, looked up): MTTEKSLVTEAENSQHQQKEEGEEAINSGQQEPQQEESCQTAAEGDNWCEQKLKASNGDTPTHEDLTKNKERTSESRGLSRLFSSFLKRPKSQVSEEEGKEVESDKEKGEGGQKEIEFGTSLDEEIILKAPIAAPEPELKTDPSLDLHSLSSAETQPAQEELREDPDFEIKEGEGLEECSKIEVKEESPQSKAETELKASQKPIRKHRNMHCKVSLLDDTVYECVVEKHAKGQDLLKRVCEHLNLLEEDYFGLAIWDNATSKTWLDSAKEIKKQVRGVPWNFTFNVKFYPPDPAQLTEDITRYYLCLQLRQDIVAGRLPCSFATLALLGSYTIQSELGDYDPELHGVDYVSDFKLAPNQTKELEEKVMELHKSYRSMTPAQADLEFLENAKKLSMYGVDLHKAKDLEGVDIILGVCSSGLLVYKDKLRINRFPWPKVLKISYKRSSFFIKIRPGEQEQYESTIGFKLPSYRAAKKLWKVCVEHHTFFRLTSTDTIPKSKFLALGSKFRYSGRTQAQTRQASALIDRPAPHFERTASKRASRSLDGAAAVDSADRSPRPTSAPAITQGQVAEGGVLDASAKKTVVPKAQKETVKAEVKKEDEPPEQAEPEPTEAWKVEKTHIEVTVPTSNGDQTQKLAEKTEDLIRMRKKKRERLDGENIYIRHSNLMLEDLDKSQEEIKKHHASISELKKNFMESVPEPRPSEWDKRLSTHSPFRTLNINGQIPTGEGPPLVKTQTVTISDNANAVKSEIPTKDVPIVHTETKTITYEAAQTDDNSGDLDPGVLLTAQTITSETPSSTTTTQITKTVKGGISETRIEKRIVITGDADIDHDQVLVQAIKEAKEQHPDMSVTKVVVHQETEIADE
Sequence of UniProt Q9Y6B2 (Q9Y6B2 whole entry, looked up): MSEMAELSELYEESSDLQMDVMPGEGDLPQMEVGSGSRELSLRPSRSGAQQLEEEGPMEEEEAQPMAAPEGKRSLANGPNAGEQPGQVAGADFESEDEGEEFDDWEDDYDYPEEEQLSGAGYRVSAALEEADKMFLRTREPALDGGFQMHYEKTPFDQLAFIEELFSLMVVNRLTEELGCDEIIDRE
Sequence of UniProt Q9NRW4 (Q9NRW4 whole entry, looked up): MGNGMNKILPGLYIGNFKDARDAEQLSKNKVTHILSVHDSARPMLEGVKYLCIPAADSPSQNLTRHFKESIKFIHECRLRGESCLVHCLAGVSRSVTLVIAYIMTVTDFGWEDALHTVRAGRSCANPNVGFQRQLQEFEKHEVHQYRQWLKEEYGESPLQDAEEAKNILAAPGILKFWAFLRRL
Sequence of UniProt Q9Y2H6 (Q9Y2H6 whole entry, looked up): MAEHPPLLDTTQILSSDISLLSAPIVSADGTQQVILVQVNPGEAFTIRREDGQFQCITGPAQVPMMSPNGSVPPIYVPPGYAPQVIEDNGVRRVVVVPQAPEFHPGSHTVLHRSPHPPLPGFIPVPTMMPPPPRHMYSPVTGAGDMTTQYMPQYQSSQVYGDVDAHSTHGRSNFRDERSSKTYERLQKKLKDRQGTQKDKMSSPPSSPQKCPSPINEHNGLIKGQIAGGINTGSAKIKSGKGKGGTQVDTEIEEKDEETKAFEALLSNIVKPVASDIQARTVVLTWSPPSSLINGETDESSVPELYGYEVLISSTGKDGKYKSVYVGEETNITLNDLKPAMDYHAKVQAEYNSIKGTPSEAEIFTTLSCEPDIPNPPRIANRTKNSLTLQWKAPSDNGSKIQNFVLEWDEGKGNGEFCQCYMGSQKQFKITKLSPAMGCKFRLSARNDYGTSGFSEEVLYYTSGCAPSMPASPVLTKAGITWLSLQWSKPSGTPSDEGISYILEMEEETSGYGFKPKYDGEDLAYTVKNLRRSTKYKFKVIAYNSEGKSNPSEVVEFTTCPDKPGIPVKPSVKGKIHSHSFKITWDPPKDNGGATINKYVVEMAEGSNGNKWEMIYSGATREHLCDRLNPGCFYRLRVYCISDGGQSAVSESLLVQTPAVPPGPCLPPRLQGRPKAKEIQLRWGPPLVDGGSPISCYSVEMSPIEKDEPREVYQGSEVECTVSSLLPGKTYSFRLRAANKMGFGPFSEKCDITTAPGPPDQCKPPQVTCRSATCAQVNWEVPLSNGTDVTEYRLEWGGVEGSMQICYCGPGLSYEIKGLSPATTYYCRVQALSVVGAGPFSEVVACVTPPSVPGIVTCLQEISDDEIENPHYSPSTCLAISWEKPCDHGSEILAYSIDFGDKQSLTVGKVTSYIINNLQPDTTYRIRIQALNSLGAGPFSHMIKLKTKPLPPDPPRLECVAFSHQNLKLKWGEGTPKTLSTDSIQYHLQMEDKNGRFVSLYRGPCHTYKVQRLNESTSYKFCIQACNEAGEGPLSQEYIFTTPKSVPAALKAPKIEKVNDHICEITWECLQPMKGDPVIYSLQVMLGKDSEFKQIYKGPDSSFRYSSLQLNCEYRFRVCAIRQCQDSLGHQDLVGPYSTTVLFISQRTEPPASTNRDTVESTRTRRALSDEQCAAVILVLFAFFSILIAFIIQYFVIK
Sequence of UniProt Q14153 (Q14153 whole entry, looked up): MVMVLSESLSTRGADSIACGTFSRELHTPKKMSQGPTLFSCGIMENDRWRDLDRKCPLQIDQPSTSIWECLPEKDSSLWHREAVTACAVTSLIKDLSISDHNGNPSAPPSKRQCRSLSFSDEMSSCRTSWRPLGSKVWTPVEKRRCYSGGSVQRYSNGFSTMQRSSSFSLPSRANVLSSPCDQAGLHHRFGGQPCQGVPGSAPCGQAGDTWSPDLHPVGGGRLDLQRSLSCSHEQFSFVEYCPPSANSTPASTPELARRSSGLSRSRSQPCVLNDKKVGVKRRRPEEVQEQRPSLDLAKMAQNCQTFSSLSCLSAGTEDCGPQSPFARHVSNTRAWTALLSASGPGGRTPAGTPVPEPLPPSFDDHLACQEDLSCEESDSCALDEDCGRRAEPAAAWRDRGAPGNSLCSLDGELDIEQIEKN
Sequence of UniProt P28676 (P28676 whole entry, looked up): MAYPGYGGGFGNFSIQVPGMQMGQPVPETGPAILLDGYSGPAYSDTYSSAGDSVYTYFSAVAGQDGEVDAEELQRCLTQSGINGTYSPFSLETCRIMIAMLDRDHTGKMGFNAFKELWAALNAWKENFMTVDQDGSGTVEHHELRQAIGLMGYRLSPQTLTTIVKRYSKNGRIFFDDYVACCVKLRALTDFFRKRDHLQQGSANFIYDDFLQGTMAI
Sequence of UniProt P0C2W1 (P0C2W1 whole entry, looked up): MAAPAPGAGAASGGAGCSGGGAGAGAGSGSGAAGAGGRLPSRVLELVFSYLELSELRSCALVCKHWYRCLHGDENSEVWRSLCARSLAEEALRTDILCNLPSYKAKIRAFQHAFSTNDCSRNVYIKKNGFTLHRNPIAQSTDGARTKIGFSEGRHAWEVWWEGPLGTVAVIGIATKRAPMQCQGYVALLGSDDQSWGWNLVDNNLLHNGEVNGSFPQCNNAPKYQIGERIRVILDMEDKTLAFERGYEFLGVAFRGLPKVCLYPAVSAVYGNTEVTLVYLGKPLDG

log2 fold change, inactive:
GCA (UniProt P28676) 0.071
GAA (UniProt P10253) 0.058
EID1 (UniProt Q9Y6B2) 0.067
FBRSL1, A0A3B3IRR3 0.034
GART (UniProt C9JZG2) -0.085
FOXJ2 (UniProt Q9P0K8) 0.033
EPB41 isoform 4 (UniProt P11171) 0.124
EIF2AK3 (UniProt Q9NZJ5) 0.124
FAM98A (UniProt Q8NCA5) -0.045
FNDC3A (UniProt Q9Y2H6) -0.057
DUSP22 isoform 2 (UniProt Q9NRW4) -0.039
DTL (UniProt Q9NZJ0) 0.005
EPN2 (UniProt I3L356) -0.248
EIF3I (UniProt Q5TFK1) 0.108
FAT2 (UniProt Q9NYQ8) -0.086
FBXO45 (UniProt P0C2W1) 0.025
EIF2B5, A0A3B3ITK8 -0.455
FAM53B (UniProt Q14153) 0.015

The targets below were run with Cc1nc(Nc2n[nH]c3c2CN(C(=O)N[C@H](CN(C)C)c2ccccc2)C3(C)C)c2sccc2n1 in the same assay as above.
Procedure, shortened: as §1

log2 fold change, inactive:
GCA (UniProt P28676) -0.11
GAA (UniProt P10253) 0.115
EID1 (UniProt Q9Y6B2) 0.085
FBRSL1, A0A3B3IRR3 0.022
GART (UniProt C9JZG2) -0.033
FOXJ2 (UniProt Q9P0K8) 0.29
EPB41 isoform 4 (UniProt P11171) 0.044
EIF2AK3 (UniProt Q9NZJ5) 0.012
FAM98A (UniProt Q8NCA5) 0.034
FNDC3A (UniProt Q9Y2H6) -0.125
DUSP22 isoform 2 (UniProt Q9NRW4) -0.073
DTL (UniProt Q9NZJ0) -0.022
EPN2 (UniProt I3L356) 0.062
EIF3I (UniProt Q5TFK1) -0.239
FAT2 (UniProt Q9NYQ8) 0.086
FBXO45 (UniProt P0C2W1) 0.028
EIF2B5, A0A3B3ITK8 0.16
FAM53B (UniProt Q14153) 0.013
